Experimental data as given in PubChem BioAssay (EPA / NIEHS).
Activity calls are given as the source filed them. The calls were made as follows: active = hit-call score of the fitted dose curve at least 0.9, where 1 is the maximum; inactive = score below 0.9.

Columns and labels:
[1] = BSK_hDFCGF_SRB: Viability Assessment in the BioMAP Diversity Plus: hDFCGF Assay (AID 2283061); conditions: primary human foreskin fibroblasts;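 also: cells exposed to compound for 24 h before the read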
Method in brief: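 SRB-based viability read on primary human skin fibroblasts at 24 h: TCA fixation, 0.1% dye, 560 nm. Gain or loss of signal is fitted against the DMSO negative control.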

[2] = read-out: TIMP metallopeptidase inhibitor 1 (TIMP1), TIMP1 (gene 7076); assay: BSK_hDFCGF_TIMP1: BioMAP Diversity Plus: hDFCGF Assay for TIMP metallopeptidase inhibitor 1 (TIMP1) Biomarker Activity (AID 2283062); conditions: primary human foreskin fibroblasts; actives raise or lower the signal
Method in brief: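 Bidirectional curve fitting against DMSO baseline yielded this endpoint, based on ELISA detection of TIMP-1 in primary human foreskin fibroblasts exposed to compound for 24 h.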

[3] = read-out: Monokine induced gamma interferon (MIG), CXCL9 (gene 4283); assay: BSK_hDFCGF_MIG: BioMAP Diversity Plus: hDFCGF Assay for Monokine induced gamma interferon (MIG) Biomarker Activity (AID 2283063); conditions: primary human foreskin fibroblasts; actives raise or lower the signal
Method in brief: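 Endpoint derived by bidirectional fitting relative to DMSO; MIG quantified via ELISA in primary human foreskin fibroblasts harvested 24 h after dosing.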

[4] = read-out: Matrix Metallopeptidase 1 (MMP1), MMP1 (gene 4312); assay: BSK_hDFCGF_MMP1: BioMAP Diversity Plus: hDFCGF Assay for Matrix Metallopeptidase 1 (MMP1) Biomarker Activity (AID 2283064); conditions: primary human foreskin fibroblasts; actives raise or lower the signal
Method in brief: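 ELISA read-out of MMP1 from human foreskin fibroblasts (primary skin cells), 24 h post-dose. Gain or loss of signal was fitted bidirectionally versus DMSO negative control; cytotoxicity was checked by SRB in parallel cultures.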

[5] = read-out: Vascular cell adhesion molecule 1 (VCAM1), VCAM1 (gene 7412); assay: BSK_hDFCGF_VCAM1: BioMAP Diversity Plus: hDFCGF Assay for Vascular cell adhesion molecule 1 (VCAM1) Biomarker Activity (AID 2283065); conditions: primary human foreskin fibroblasts; actives raise or lower the signal;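 as to AC50: VCAM-1 protein level quantified by ELISA after 24 h chemical exposure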
Method in brief: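 Measured after 24 h chemical treatment of primary human skin fibroblasts, VCAM-1 was detected by ELISA and concentration-response analysed in both directions versus DMSO vehicle.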

[6] = read-out: Plasminogen activator inhibitor-1 (PAI1), SERPINE1 (gene 5054); assay: BSK_hDFCGF_PAI1: BioMAP Diversity Plus: hDFCGF Assay for Plasminogen activator inhibitor-1 (PAI1) Biomarker Activity (AID 2283066); conditions: primary human foreskin fibroblasts; actives raise or lower the signal
Method in brief: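 PAI-1 levels in human dermal foreskin fibroblasts were quantified by ELISA 24 h after dosing, with gain or loss analysed against DMSO. Overt cytotoxicity was checked by sulforhodamine B total-protein staining in parallel cultures.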

[7] = read-out: Intercellular Adhesion Molecule 1 (ICAM1), ICAM1 (gene 3383); assay: BSK_KF3CT_ICAM1: BioMAP Diversity Plus: KF3CT Assay for Intercellular Adhesion Molecule 1 (ICAM1) Biomarker Activity (AID 2283067); conditions: primary human keratinocytes with fibroblasts; actives raise or lower the signal
Method in brief: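 Bidirectional curve fitting against a DMSO baseline was applied to ICAM-1 ELISA signal from primary human skin co-cultures harvested 24 h after treatment, with SRB staining of parallel wells for overt cytotoxicity.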

[8] = read-out: Interferon-gamma inducible Protein 10 (IP10), CXCL10 (gene 3627); assay: BSK_KF3CT_IP10: BioMAP Diversity Plus: KF3CT Assay for Interferon-gamma inducible Protein 10 (IP10) Biomarker Activity (AID 2283068); conditions: primary human keratinocytes with fibroblasts; actives raise or lower the signal
Method in brief: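 KF3CT co-culture (keratinocytes + foreskin fibroblasts), 24 h compound, IP-10 by ELISA; bidirectional fit vs DMSO baseline.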

[9] = BSK_KF3CT_SRB: Viability Assessment in the BioMAP Diversity Plus: KF3CT Assay (AID 2283069); conditions: primary human keratinocytes with fibroblasts;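 also: read 24 h after compound addition; fitted for both signal gain and loss against DMSO baseline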
Method in brief: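 SRB read-out at 560 nm (0.1% stain, TCA-fixed cells) gauges overt cytotoxicity in a human skin keratinocyte–fibroblast co-culture 24 h post-dosing. Signal change was fitted bidirectionally relative to DMSO control.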

[10] = read-out: Interleukin-1 alpha (IL1a), IL1A (gene 3552); assay: BSK_KF3CT_IL1a: BioMAP Diversity Plus: KF3CT Assay for Interleukin-1 alpha (IL1a) Biomarker Activity (AID 2283070); conditions: primary human keratinocytes with fibroblasts; actives raise or lower the signal
Method in brief: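 Primary skin co-culture (keratinocytes, foreskin fibroblasts), 24 h exposure; ELISA for IL-1a; bidirectional curve fit vs DMSO.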

Measured: AC50

Oc1ccc2ccc3cccc4ccc1c2c34
active: [1] 20 µM | [3] 7.57 µM | [5] 8.34 µM | [6] 22.5 µM | [8] 26.7 µM | [10] 20 µM
inactive: [2] | [4] | [7] | [9]

Cc1cccc(N)c1N
active: [7] 9.01 µM
not listed: [4]
inactive: all other assays above

C=CCc1ccc2c(c1)OCO2
inactive: all assays above

CCC12COCN1COC2
inactive: all assays above

Cc1cc(N=Nc2ccccc2C)ccc1N
active: [1] 34.5 µM | [3] 33.4 µM | [5] 23.5 µM | [6] 32.1 µM | [7] 31.8 µM | [8] 33.7 µM | [9] 29.9 µM | [10] 37.9 µM
inactive: [2] | [4]

O=C(N[C@H](c1ccccc1)[C@@H]1CN2CCC1CC2)c1c(Cl)ccc(C(F)(F)F)c1Cl
active: [7] 49.6 µM | [8] 49 µM | [9] 44.6 µM | [10] 47.9 µM
inactive: all other assays above

CCCSC(=O)N(CCC)CCC
not listed: [4]
inactive: all other assays above

Brc1ccc(Oc2ccccc2)cc1
inactive: all assays above

CNC(=O)Oc1cccc2c1OC(C)(C)C2
inactive: all assays above

COC(=O)Nc1nc2ccccc2[nH]1
not listed: [4]
inactive: all other assays above

CCC(C)c1ccc(O)cc1 (stereo unspecified)
not listed: [4]
inactive: all other assays above

Cc1ccc(N)c(N)c1
active: [3] 3.65 µM
not listed: [8]
inactive: all other assays above

CO[C@@H]1[C@H](OC(=O)NC(=O)CCl)CC[C@]2(CO2)[C@H]1[C@@]1(C)O[C@@H]1CC=C(C)C
active: [1] 9.25 µM | [2] 5.82 µM | [3] 8.35 µM | [4] 11.6 µM | [5] 4.58 µM | [8] 8.27 µM | [10] 7.91 µM
inactive: [6] | [7] | [9]

C[C@]12C=CC3=C4CCC(=O)C=C4CC[C@H]3[C@@H]1CC[C@@H]2O
active: [5] 27.7 µM | [6] 0.164 µM
not listed: [4]
inactive: all other assays above

CCCCCOC(=O)c1ccccc1C(=O)OCCCCC
active: [5] 4.45 µM
inactive: all other assays above

[O-][Cl+]O
not listed: [4]
inactive: all other assays above

O=P(OCCCl)(OCCCl)OCCCl
not listed: [4]
inactive: all other assays above

CC(C)COC(=O)c1ccccc1C(=O)OCC(C)C
active: [5] 20 µM
not listed: [4]
inactive: all other assays above

CC(C)(C)C(O)(CCc1ccc(Cl)cc1)Cn1cncn1 (stereo unspecified)
not listed: [4]
inactive: all other assays above

O=C(Oc1ccc(Br)cc1)N1CCN2CCC1CC2
not listed: [4]
inactive: all other assays above

OCCOCCO
not listed: [4]
inactive: all other assays above

OCCCl
not listed: [4]
inactive: all other assays above

Clc1ccc(Cl)c(Cl)c1
not listed: [4]
inactive: all other assays above

OCCCBr
not listed: [4]
inactive: all other assays above

CN(C)c1ccccc1
not listed: [4]
inactive: all other assays above

[As]#[In]
not listed: [4]
inactive: all other assays above

CCCCC(CC)COC(=O)c1ccc(C(=O)OCC(CC)CCCC)c(C(=O)OCC(CC)CCCC)c1 (stereo unspecified)
not listed: [4]
inactive: all other assays above

CC(O)CCO (stereo unspecified)
not listed: [4]
inactive: all other assays above

CC(C)(OOC(C)(C)c1ccccc1)c1ccccc1
active: [1] 29.1 µM | [3] 20 µM | [5] 28.8 µM | [6] 15.4 µM
not listed: [4]
inactive: all other assays above

O=C(Nc1ccccc1)c1ccccc1I
not listed: [4]
inactive: all other assays above

CC(C)(C)OOC(=O)c1ccccc1
active: [1] 30.9 µM | [2] 11.9 µM | [3] 35.1 µM | [5] 32.9 µM | [6] 7.15 µM
inactive: [7] | [8] | [9] | [10]

CCOC(=O)[C@]1(c2ccccc2)Oc2ccccc2[C@@H]1N
active: [1] 26.9 µM | [2] 30.2 µM | [5] 36.6 µM | [6] 33.6 µM
not listed: [3]
inactive: all other assays above

O=C1CCCO1
not listed: [4]
inactive: all other assays above

[Cl-].[Cl-].[Hg+2]
active: [1] 12.1 µM | [2] 13.5 µM | [3] 8.14 µM | [5] 7.96 µM | [6] 12.2 µM | [7] 20.8 µM | [8] 12.8 µM | [9] 13.2 µM | [10] 30.4 µM

c1ccc(NNc2ccccc2)cc1
not listed: [4]
inactive: all other assays above

CCCCOC(=O)c1ccccc1C(=O)OCc1ccccc1
active: [5] 20 µM
not listed: [4]
inactive: all other assays above

CN(C)C(=O)Nc1ccc(Cl)cc1
not listed: [4]
inactive: all other assays above

CC(C)N(Cc1ccccc1)C(=O)C(C)(C)C
not listed: [4]
inactive: all other assays above

CCOc1cccc(C2(N3CCN(c4ccccc4)CC3)CCC(C)CC2)c1 (stereo unspecified)
not listed: [4]
inactive: all other assays above

ClC1=C(Cl)[C@]2(Cl)[C@H]3[C@H]([C@@H]4C=C[C@H]3C4)[C@@]1(Cl)C2(Cl)Cl
active: [1] 10.3 µM | [3] 16.4 µM | [5] 10.1 µM | [6] 10.7 µM | [7] 15.5 µM | [8] 14.5 µM | [9] 30.6 µM

Nc1ccc(Cc2ccc(N)cc2)cc1
not listed: [4]
inactive: all other assays above

Nc1ccc(Oc2ccc(N)cc2)cc1
not listed: [4]
inactive: all other assays above

Cc1ccc(N=C=O)cc1N=C=O
not listed: [4]
inactive: all other assays above

Cc1ccc(N)cc1
not listed: [4]
inactive: all other assays above

c1ccc2c(c1)oc1ccccc12
not listed: [2] | [4]
inactive: all other assays above
